This passage reports Potency and viability results from PubChem BioAssay (NCATS).

SMILES strings stand for the structures. Results filed as inconclusive are left out. Values without a mark were called inactive. Active and inactive are the calls of the source. The call rests on the fitted dose curve; in most records, active means well fitted cell-killing curve with a large enough effect; inconclusive means small, poorly fitted or top-dose-only effect, or effect the other way; inactive means no such curve, though single readings can be large or run the other way.

As usually defined, the viability is a read-out of living cells in per cent, often relative to untreated cells.

Test [1] can be described thus: Quantitative High-Throughput drug screen in 47 multiple myeloma cell lines against the NCATS MIPE library collection: L363_DSMZ cell viability assay (AID 1918984). Further: nearly all actives have a fitted effect of over 40% in size. Further: potency means the concentration at half of the fitted maximal effect. Conditions: L363 myeloma viability, CellTiter-Glo ATP luminescence, 48 h; viability (% of control): at 45.8 µM (top of the series). An outline of the steps: (§1)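 Inhibition of viability over 48 h was scored by ATP content (CellTiter-Glo) in 500-cell wells. Zero and full viability were defined by media-only and DMSO-only wells.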
(In general: Cellular ATP, detected with luciferase, serves as a proxy for viable cell number.)

The nature of test [2]: Quantitative High-Throughput drug screen in 47 multiple myeloma cell lines against the NCATS MIPE library collection: OCIMY7_PLB cell viability assay (AID 1918987). Further: potency means the concentration at half of the fitted maximal effect; nearly all actives have a fitted effect of over 65% in size. Conditions: OCI-MY7 myeloma viability, CellTiter-Glo ATP, 48 h; viability (% of DMSO): at 45.8 µM (top of the series). The procedure, abridged: as §1
The nature of test [3]: Quantitative High-Throughput drug screen in 47 multiple myeloma cell lines against the NCATS MIPE library collection: OCIMY5_PLB cell viability assay (AID 1918988). Further: nearly all actives have a fitted effect of over 65% in size. Further: potency means the concentration at half of the fitted maximal effect. An outline of the steps:
as §1

Test [4] in a line: Quantitative High-Throughput drug screen in 47 multiple myeloma cell lines against the NCATS MIPE library collection: OPM1_PLB cell viability assay (AID 1918989). Further: potency means the concentration at half of the fitted maximal effect; nearly all actives have a fitted effect of over 40% in size. An outline of the steps: as §1
Test [5] in a line: Quantitative High-Throughput drug screen in 47 multiple myeloma cell lines against the NCATS MIPE library collection: XG1_PLB cell viability assay (AID 1919866). Further: nearly all actives have a fitted effect of over 35% in size. Further: potency means the concentration at half of the fitted maximal effect. An outline of the steps: as §1
Test [6] in a line: Quantitative High-Throughput drug screen in 47 multiple myeloma cell lines against the NCATS MIPE library collection: VP6_DJ cell viability assay (AID 1919867). Further: nearly all actives have a fitted effect of over 40% in size. Further: potency means the concentration at half of the fitted maximal effect.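 On viability (% of DMSO): 100% = DMSO-only wells and 0% = wells with media alone.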 An outline of the steps:
as §1

The nature of test [7]: Quantitative High-Throughput drug screen in 47 multiple myeloma cell lines against the NCATS MIPE library collection: UTMC2_PLB cell viability assay (AID 1919868). Further: nearly all actives have a fitted effect of over 55% in size. Further: potency means the concentration at half of the fitted maximal effect.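 On viability (% of DMSO control): 100% = DMSO-only wells and 0% = media-only wells without cells.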 The conditions noted are these: CellTiter-Glo ATP luminescence, 48 h; viability (% of DMSO control): at 45.8 µM (top of the series). An outline of the steps:
as §1

A short description of test [8]: Quantitative High-Throughput drug screen in 47 multiple myeloma cell lines against the NCATS MIPE library collection: PE2_PLB cell viability assay (AID 1919869). Further: nearly all actives have a fitted effect of over 35% in size. Further: potency means the concentration at half of the fitted maximal effect.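 On viability (% of control): 100% = DMSO-only wells and 0% = cell-free media-only wells.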 An outline of the steps: as §1
A short description of test [9]: Quantitative High-Throughput drug screen in 47 multiple myeloma cell lines against the NCATS MIPE library collection: PCM6_Riken cell viability assay (AID 1919870). Further: nearly all actives have a fitted effect of over 30% in size. Further: potency means the concentration at half of the fitted maximal effect.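 On viability (% of control): 100% = DMSO-only wells and 0% = media-only wells.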 An outline of the steps: as §1
The nature of test [10]: Quantitative High-Throughput drug screen in 47 multiple myeloma cell lines against the NCATS MIPE library collection: RPMI8226_ATCC cell viability assay (AID 1919871). Further: nearly all actives have a fitted effect of over 30% in size. Further: potency means the concentration at half of the fitted maximal effect. An outline of the steps:
as §1

A short description of test [11]: Quantitative High-Throughput drug screen in 47 multiple myeloma cell lines against the NCATS MIPE library collection: KMS11_JCRBsus cell viability assay (AID 1919873). Further: nearly all actives have a fitted effect of over 50% in size. Further: potency means the concentration at half of the fitted maximal effect.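 On viability (% of control): 100% = DMSO-only wells and 0% = media-only wells without cells.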 The procedure, abridged:
as §1

A short description of test [12]: Quantitative High-Throughput drug screen in 47 multiple myeloma cell lines against the NCATS MIPE library collection: KMS28BM_JCRB cell viability assay (AID 1919874). Further: nearly all actives have a fitted effect of over 35% in size. Further: potency means the concentration at half of the fitted maximal effect. The procedure, abridged: as §1
The nature of test [13]: Quantitative High-Throughput drug screen in 47 multiple myeloma cell lines against the NCATS MIPE library collection: XG6_PLB cell viability assay (AID 1919865). Further: nearly all actives have a fitted effect of over 40% in size. Further: potency means the concentration at half of the fitted maximal effect.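 On viability (% of control): 100% = DMSO-only wells and 0% = media-only wells.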 An outline of the steps:
as §1

Test [14] in a line: Quantitative High-Throughput drug screen in 47 multiple myeloma cell lines against the NCATS MIPE library collection: KMS34_JCRB cell viability assay (AID 1918985). The procedure, abridged:
as §1

A short description of test [15]: Quantitative High-Throughput drug screen in 47 multiple myeloma cell lines against the NCATS MIPE library collection: OPM2_DSMZ cell viability assay (AID 1919872). Further: nearly all actives have a fitted effect of over 30% in size. Further: potency means the concentration at half of the fitted maximal effect. An outline of the steps:
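Viability readout: CellTiter-Glo luminescence following 5 min room-temperature incubation with reagent. Prior exposure: 48 h, 37C, humidified 5% CO2, 500 cells per well.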

The nature of test [16]: Quantitative High-Throughput drug screen in 47 multiple myeloma cell lines against the NCATS MIPE library collection: KMS28PE_JCRB cell viability assay (AID 1918983). Further: nearly all actives have a fitted effect of over 35% in size. Further: potency means the concentration at half of the fitted maximal effect. The procedure, abridged: as §1
Test [17] in a line: Quantitative High-Throughput drug screen in 47 multiple myeloma cell lines against the NCATS MIPE library collection: U266_ATCC cell viability assay (AID 1919864). Further: nearly all actives have a fitted effect of over 35% in size. Further: potency means the concentration at half of the fitted maximal effect.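 On viability (% of DMSO control): 0% = media-only wells without cells and 100% = DMSO-only wells.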 An outline of the steps:
as §1

Test [18] is described as follows: Quantitative High-Throughput drug screen in 47 multiple myeloma cell lines against the NCATS MIPE library collection: SKMM1_PLB cell viability assay (AID 1919863). Further: nearly all actives have a fitted effect of over 35% in size. Further: potency means the concentration at half of the fitted maximal effect. Conditions: SKMM1 myeloma viability, CellTiter-Glo ATP, 48 h; viability: active compounds read low. An outline of the steps:
as §1

As for `Cc1ccc(NC(=O)c2cccc(N(C)C)c2)cc1NC(=O)c1ccc(O)cc1`, the Potency result in test [1] and in test [10] was “inactive” each time. Further, the Potency in test [2] was 0.059 µM (active); in test [3] it was 1.32 µM (active); in [4], 23.5 µM (active); in test [5] it was 0.0469 µM (active); in [6], 0.469 µM (active); in [7], 0.332 µM (active). Further, the Potency in test [8] is 18.7 µM (active); in test [9], 0.418 µM (active); in test [11], 4.18 µM (active); in [12] it was 5.26 µM (active).
In the case of `C[C@H]1[C@H](O)O[C@@H]2O[C@@]3(C)CC[C@@H]4[C@H](C)CC[C@@H]1[C@@]24OO3`, the Potency was 2.35 µM (active) in test [1]; 1.18 µM (active) in test [2]; 5.26 µM (active) in test [3]; 11.8 µM (active) in test [4]; 3.72 µM (active) in test [13]; 3.72 µM (active) in test [5]. The Potency was 2.35 µM (active) in test [8], 1.32 µM (active) in test [10], 1.66 µM (active) in [11] and 13.2 µM (active) in test [12].
For the compound `O=[N+]([O-])c1ccc(Nc2ccccc2-c2ccccc2)c2nonc12`, the Potency in test [1] is 16.6 µM (active); in [2] it was 18.7 µM (active); in test [4], 26.4 µM (active); in [8], 20.9 µM (active). In addition, the Potency entry in [14] was “inactive”.
Turning to `Cc1cc(CS(=O)(=O)c2ccccc2)cc(OCc2ccc(CN3CCC[C@H]3CO)cc2)c1`, the Potency in test [1] was 8.33 µM (active); in test [6] it was 0.296 µM (active). Besides, the Potency entry in test [14], in test [15] and in test [12] was “inactive” each time.
Take `CC(C)Oc1cc(Nc2nc(N[C@@H](C)c3ccc(F)cn3)ncc2Cl)[nH]n1`: the Potency was 23.5 µM (active) in test [1]; 4.18 µM (active) in test [2]; 26.4 µM (active) in test [3]; 3.72 µM (active) in [4]; 7.43 µM (active) in [13]; 14.8 µM (active) in [5]. Moreover, the Potency in test [6] is 7.43 µM (active); in test [7], 8.33 µM (active); in test [8], 6.62 µM (active); in [9], 7.43 µM (active); in [15] it was 16.6 µM (active). In [10], the Potency result was “inactive”.
With `Cc1cc(NC(=O)Nc2ccc(N(C)C)cc2)c2cc(F)cc(F)c2n1`, the Potency entry in [16], in test [17], in test [13], in test [7], in test [8] and in test [9] was “inactive” each time. In test [12], the Potency result was “inactive”.
On to `NCc1c[nH]c(=S)n1[C@H]1CCc2c(F)cc(F)cc2C1`, for which the Potency in [16] was 14.8 µM (active); in test [3], 9.35 µM (active); in test [13], 18.7 µM (active); in test [8], 16.6 µM (active); in test [9] it was 2.96 µM (active); in test [10] it was 26.4 µM (active). Besides, the Potency in test [11] and in [12] was 20.9 µM (active) each time.
`CS(=O)(=O)c1ccc(C2=C(c3ccccc3)C(=O)OC2)cc1`: the Potency result in [1], in [14], in test [13], in test [7], in [9] and in test [15] was “inactive” each time. The Potency entry in test [11] and in [12] was “inactive” throughout. Besides, the viability in test [18] was 152%.
With `CCCCN(CCCC)CC(O)c1cc(Cl)cc2c1-c1ccc(Cl)cc1C2=Cc1ccc(Cl)cc1` (stereo not drawn), the Potency result in test [1] and in test [17] was “inactive” throughout. Further, the Potency in test [2] is 26.4 µM (active); in test [3], 10.5 µM (active); in test [4], 18.7 µM (active); in test [18] it was 33.2 µM (active); in [13], 26.4 µM (active); in test [5] it was 23.5 µM (active). Besides, the values for the Potency in test [6], in [8] and in test [12] were 23.5 µM (active), 20.9 µM (active) and 23.5 µM (active), respectively.
As for `CCCCCCCCCCCCCCCC(=O)O[C@H]1[C@@H](O)[C@@H](O)[C@@H]([C@H](NC(=O)[C@@H]2C[C@@H](CCC)CN2C)[C@H](C)Cl)O[C@@H]1SC`, the Potency entry in test [16], in test [3], in test [5], in test [9], in [15] and in test [11] was “inactive” throughout. Also, the Potency in test [17] is 18.7 µM (active); in [8] it was 10.5 µM (active); in test [10], 3.32 µM (active).
`COc1cccc(OC)c1-c1cc(C(=O)NC2(C(=O)O)C3CC4CC(C3)CC2C4)nn1-c1ccnc2cc(Cl)ccc12` (stereo not drawn): the Potency entry in test [16], in test [3], in test [13], in test [5], in test [6] and in [7] was “inactive” in each case. The Potency entry in test [8], in test [10], in test [11] and in [12] was “inactive” in each case.
